From PubChem BioAssay
Unmarked numbers belong to inactive results. The source made the active and inactive calls.

These compounds were tested against NADPH oxidase 2 (Homo sapiens) (UniProt P04839) (assay: compounds shifting NOX2 Amplex Red fluorescence – cell-based, HEK293-NOX2, PMA-stimulated, NOX inhibitor project, primary screen (AID 1159; further: test concentration not given here)). Details: 45 min, higher = more signal, called active from +8 up or from −8 down.
Chain of NADPH oxidase 2 (Homo sapiens) (P04839 whole entry, looked up): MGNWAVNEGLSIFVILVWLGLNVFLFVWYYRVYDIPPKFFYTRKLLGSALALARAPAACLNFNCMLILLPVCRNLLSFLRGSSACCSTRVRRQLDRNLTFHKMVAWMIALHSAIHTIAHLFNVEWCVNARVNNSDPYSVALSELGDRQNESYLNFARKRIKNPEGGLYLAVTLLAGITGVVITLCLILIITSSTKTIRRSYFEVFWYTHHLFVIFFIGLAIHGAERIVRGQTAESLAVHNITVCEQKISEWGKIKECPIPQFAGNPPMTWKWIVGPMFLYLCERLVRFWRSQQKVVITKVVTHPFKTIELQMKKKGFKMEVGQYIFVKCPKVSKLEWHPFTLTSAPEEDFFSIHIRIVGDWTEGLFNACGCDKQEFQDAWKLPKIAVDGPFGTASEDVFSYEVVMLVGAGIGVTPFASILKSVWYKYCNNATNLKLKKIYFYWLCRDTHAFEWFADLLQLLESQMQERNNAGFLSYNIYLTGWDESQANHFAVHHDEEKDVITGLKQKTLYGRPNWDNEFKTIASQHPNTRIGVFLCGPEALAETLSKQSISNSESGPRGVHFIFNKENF
Work on C=C(C)C1C(=C)CN([C@H](CO)c2ccccc2)C1=O (stereo not given in full) yielded a z-score of 1.98.
N#Cc1ccc(NN2C(C(O)c3c(F)cccc3Cl)C=CC3C(=O)N(c4ccccc4)C(=O)C32)cc1 (stereo not given) was tested, and the z-score was -1.1.
[N-]=[N+]=Nc1ccccc1[C@H]1OC(c2ccc(OCCCO)cc2)=N[C@@]1(Cc1ccccc1)C(=O)O gave a z-score of -0.0311.
O=C1NCC(=O)N2[C@@H]1C[C@@H](C(=O)O)[C@H]2c1cccc(OCCO)c1 was tested, and the z-score was 0.313.
COc1ccc(CCN2C(=O)[C@@]3(Cc4ccccc42)c2ccccc2C(=O)N(Cc2ccccc2C(F)(F)F)[C@H]3c2ccc(CO)cc2)cc1 gave a z-score of -1.4.
Work on CN(C)C(=O)[C@]1(Cc2ccccc2CN=[N+]=[N-])N=C(c2ccc(OCCCO)cc2)O[C@@H]1c1ccccc1CN=[N+]=[N-] yielded a z-score of -3.36.
CC(C)C[C@@H]1NC(=O)[C@H]2C[C@@H](C(=O)NCCCCCCN)[C@@H](c3ccc(O)cc3)N2C1=O showed a z-score of 1.21.
Work on C=C(CCCC)/C(=C/C[C@@H](OC(C)=O)c1ccccc1OCCO)c1cnc2ccccc2c1 yielded a z-score of -1.87.
COC(=O)[C@@]1(Cc2ccccc2)[C@H]2c3cc(C(=O)N4CCCC4)n(Cc4cccc5ccccc45)c3C[C@H]2CN1C(=O)c1ccccc1 was tested, and the z-score was 0.586.
[N-]=[N+]=NCc1ccccc1[C@@H]1OC(c2ccc(OCCCO)cc2)=N[C@]1(CCS(=O)(=O)c1ccccc1)C(=O)NCc1ccccc1 gave a z-score of -1.04.
O=C1C[C@]2(c3ccc([N+](=O)[O-])cc3)C(=O)N(CCN3CCOCC3)c3cc(CO)ccc3[C@H]2N1C1CCCCC1 showed a z-score of -0.791.
O=C1O[C@@H](c2ccccc2)[C@@H](c2ccccc2)N2[C@@H](c3ccc(OCCO)cc3)[C@]3(C(=O)Nc4ccccc43)[C@@H](C(=O)NC[C@H](O)c3ccccc3)[C@H]12 gave a z-score of 1.62.
Compound Cc1ccc(C(C)CC(O)C2C=CC3C(=O)N(c4ccccc4)C(=O)C3N2Nc2ccc([N+](=O)[O-])cc2)o1 (stereo not given) has a z-score of 0.414.
CC(C)C[C@@H]1NC(=O)[C@@H]2C[C@H](C(=O)NCCCCCN)[C@H](c3cccc(OCCO)c3)N2C1=O showed a z-score of 1.22.
C=C(CCCC)C(=O)CC[C@@H](OC(=O)c1cccnc1)c1ccc(CO)o1 was tested, and the z-score was 0.341.
COc1ccc(C(O)C2C=CC3C(=O)N(c4ccccc4)C(=O)C3N2Nc2ccc(C(C)C)cc2)cc1OCc1ccccc1 (stereo not given) gave a z-score of 0.506.
CC(C)[C@@H](CO)NC(=O)[C@H]1[C@@H](c2ccccc2)N(c2ccccc2)O[C@@H]1C gave a z-score of -0.982.
O=C1c2ccccc2[C@](Cc2ccccc2I)(C(=O)NC2CC2)[C@H](c2ccc(CO)cc2)N1C1CCCCC1 was tested, and the z-score was 0.478.
Work on CC1CC/C=C\[C@H]2OC34C=CCN(Cn5nnc6ccccc65)C(=O)[C@H]3N(C(CO)C(C)C)C(=O)[C@@H]4C2C(=O)O1 (stereo not given in full) yielded a z-score of 1.09.
C=CCOC(=O)[C@H]1[C@@H]2C(=O)O[C@@H](c3ccccc3)[C@@H](c3ccccc3)N2[C@@H](c2ccc(OCCOC(=O)[C@H]3C[C@H]4C(=O)N[C@@H](CC(C)C)C(=O)N4[C@H]3c3ccc(O)cc3)cc2)[C@]12C(=O)Nc1ccc(I)cc12 showed a z-score of 1.82.
COCCOC(=O)N1C(=O)[C@@]2(c3cc(C#CC4=CCCCC4)ccc31)[C@H](c1ccc(O)cc1)N1[C@H](c3ccccc3)[C@H](c3ccccc3)OC(=O)[C@H]1[C@@H]2C(N)=O showed a z-score of 0.823.
For CN(C)CCCNC(=O)[C@@]1(c2ccc([N+](=O)[O-])cc2)CC(=O)N(C2CCCCC2)[C@@H]1c1ccc(CO)cc1I, the z-score was -8.16 (active).
In the case of COCCOC(=O)N1C(=O)[C@@]2(c3cc(C#CCCO)ccc31)[C@H](C(=O)N1CCc3cc(OC)c(OC)cc3C1)[C@H]1C(=O)O[C@H](c3ccccc3)[C@H](c3ccccc3)N1[C@@H]2c1ccc(O)cc1, the z-score is reported as 1.26.
CCCC[C@@H]1C[C@H]1[C@@H](NC(=O)c1ccco1)c1ccc(C(=O)OC)cc1 showed a z-score of -1.55.
Compound CCCCCN1CC=CC23O[C@@H]4/C=C\CCCOC(=O)C4[C@H]2C(=O)N(CCCO)[C@@H]3C1=O (stereo not given in full) has a z-score of 1.46.
